Measured values as given in PubChem BioAssay (NCATS).
Results filed as inconclusive are left out. Activity calls are given as the source filed them. Unless noted, the call rests on the fitted dose curve; in most records, active means well fitted curve in the direction sought with a large enough effect; inconclusive means small, poorly fitted or top-dose-only effect, or another doubt; inactive means no such curve, though single readings can be large; an effect the other way counts as inactive or inconclusive.

Experiments:
[1] = Cell Viability - BJ (AID 421; calls by dose curve;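 further: potency means the concentration at half of the fitted maximal effect; cells exposed to compound for 40 hours at 37 °C before readout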); conditions: BJ fibroblast viability, qHTS
Procedure, shortened: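 Cytotoxicity in human BJ foreskin fibroblasts is scored as loss of cellular ATP after a 40-hour exposure, measured by luciferase luminescence. Controls are DMSO and 100 uM tamoxifen.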

[2] = Cell Viability - Jurkat (AID 426;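 active means dose-dependent loss of cell ATP signal giving a full or clear fitted curve, ranked by lower potency value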;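 further: potency means the concentration at half of the fitted maximal effect; cells exposed to compound for 40 hours at 37 °C before ATP read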); conditions: qHTS
Procedure, shortened: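 Seed 5000 Jurkat E6-1 cells/well; add compound; incubate 40 hr at 37 °C; add CellTiter-Glo; wait 20 min at room temperature; read luminescence. Fit concentration-response with Hill equation for AC50.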

[3] = Cell Viability - Hek293 (AID 427;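 active means compounds whose dose-response curve shows a full or clear partial loss of cell viability, called from curve shape rather than a numeric limit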;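 further: potency means the concentration at half of the fitted maximal effect; cells exposed to compound for 40 hours at 37 °C before reading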); conditions: qHTS
Procedure, shortened: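 qHTS, human embryonic kidney (adenovirus-transformed) cells; 40 hr cpd, 37 °C; CellTiter-Glo ATP luminescence. Norm: DMSO = 0, 100 uM tamoxifen = 100% inhibition. Hill-fit AC50.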

[4] = Cell Viability - HepG2 (AID 433; calls by dose curve;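 further: potency means the concentration at half of the fitted maximal effect; cells exposed to compound for 40 hours; potency for ATP loss meaning cytotoxicity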); conditions: qHTS
Procedure, shortened: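 Cytotoxicity read as ATP loss (CellTiter-Glo luminescence) after 40 hr compound exposure of HepG2, 1500 cells/well, 37 °C. AC50 by Hill equation; 0% set by DMSO, 100% inhibition by 100 uM tamoxifen.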

[5] = Cell Viability - MRC5 (AID 434; calls by dose curve;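 further: potency means the concentration at half of the fitted maximal effect; cells exposed to compound for 40 hours at 37 °C; potency reflects cytotoxicity seen as loss of intracellular ATP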); conditions: MRC5 lung fibroblast viability, qHTS
Procedure, shortened: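 MRC5 normal human lung fibroblasts (1500/well) were treated with compounds for 40 hr at 37 °C in complete medium, and viable cells were measured as intracellular ATP by CellTiter-Glo luminescence. AC50 came from Hill fits, normalized to DMSO and 100 uM tamoxifen.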

[6] = Cell Viability - SK-N-SH (AID 435; calls by dose curve; further: potency means the concentration at half of the fitted maximal effect); conditions: SK-N-SH neuroblastoma cell viability qHTS
Procedure, shortened: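 qHTS cytotoxicity: CellTiter-Glo ATP luminescence after 40 h compound exposure of human neuroblastoma SK-N-SH cells at 37 °C. AC50 derived by Hill-equation fitting, with DMSO as basal and 100 uM tamoxifen as full inhibition.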

[7] = target: Mitogen-activated protein kinase 10 (Mus musculus) (UniProt Q61831); assay: JNK3 AlphaScreen Assay (AID 530; active means well fitted curve in either direction with a large enough effect, not every such curve was filed as active;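 further: kinase came from lysate of stimulated human HepG2 cells; signal reports phosphorylation of biotinylated GST-cJun 1-79 at Ser73 with 10 µM ATP; on the % scale 0 is the no-effect control and ±100 the full control effect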); conditions: JNK3 lysate, c-Jun phosphorylation; series mostly up to 57.1 µM
Procedure, shortened: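 JNK3 came from HepG2 lysates pre-activated with IL-1beta and TNF-alpha and phosphorylated biotinylated GST-cJun (1-79) at 10 uM ATP, pH 7.6, room temperature. Compounds were titrated. AlphaScreen signal used anti-phospho-cJun (Ser73) antibody.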

[8] = Cell Viability - N2a (AID 540); conditions: N2a mouse neuroblastoma cell viability; activity change, negative = cytotoxicity: at 92.2 µM (top of the series);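 further: plate controls were DMSO alone for no effect and tamoxifen control for full effect; nearly all actives have a fitted effect of over 45% in size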
Procedure, shortened: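 First, 1500 N2a cells per well incubate 5 hr at 37 °C; next, compounds are added and incubated 40 hr at 37 °C; finally CellTiter-Glo is added and luminescence read after 20 min, with AC50 derived by Hill modeling.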

[9] = Cell Viability - NIH 3T3 (AID 541); conditions: NIH 3T3 cell viability, qHTS; activity change, negative = cytotoxicity: at 92.2 µM (top of the series);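 further: cells exposed to compound for 40 hours; plate controls were DMSO alone for no effect and tamoxifen positive control for full effect; nearly all actives have a fitted effect of over 25% in size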
Procedure, shortened: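 AC50 values reflect concentration-dependent loss of intracellular ATP in NIH 3T3 cells after 40 hr treatment in complete culture medium, quantified by luciferase-based luminescence.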

[10] = Cell Viability - HUV-EC-C (AID 542); conditions: HUV-EC-C endothelial cell viability, qHTS; series mostly up to 92.2 µM;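 further: cells exposed to compound for 40 hours; on the % scale 0 is the no-effect control and ±100 the full control effect; nearly all actives have a fitted effect of over 35% in size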
Procedure, shortened: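 Decrease in cellular ATP, quantified by luciferase luminescence, reflects toxicity in normal human vascular endothelial HUV-EC-C cells given compound for 40 hr in complete culture medium. Values are AC50s from concentration-response curves.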

[11] = Cell Viability - H-4-II-E (AID 543); conditions: H-4-II-E rat hepatoma viability; series mostly up to 92.2 µM;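 further: cells exposed to compound for 40 hours; on the % scale 0 is the no-effect control and ±100 the full control effect; nearly all actives have a fitted effect of over 35% in size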
Procedure, shortened: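 Here, cytotoxicity is measured in the rat hepatoma line H-4-II-E as loss of intracellular ATP after 40 hr compound treatment, detected by luciferase luminescence.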

[12] = Cell Viability - SH-SY5Y (AID 544); conditions: SH-SY5Y neuroblastoma cell viability; viability change, negative = cytotoxic: at 92.2 µM (top of the series);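 further: cells exposed to compound for 40 hours; nearly all actives have a fitted effect of over 55% in size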
Procedure, shortened: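 Cytotoxicity is scored as a concentration-dependent fall in intracellular ATP in human SH-SY5Y cells treated 40 hr in complete culture medium. Potency is expressed as AC50 from a Hill equation fit.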

[13] = Cell Viability - Renal Proximal Tubule (AID 545); conditions: renal proximal tubule cells viability, primary cells of rat origin; series mostly up to 91.7 µM;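 further: cells exposed to compound for 40 hours; nearly all actives have a fitted effect of over 40% in size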
Procedure, shortened: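 Viability taken as intracellular ATP (CellTiter-Glo luminescence) after 40 hr, 37 °C compound treatment of primary proximal tubule cells from rat kidney, 1000 cells/well; Hill-equation fits of qHTS concentration-response data gave AC50.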

[14] = Cell Viability - Mesenchymal (AID 546); conditions: mesenchymal cells viability, qHTS; series mostly up to 91.7 µM;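 further: cells exposed to compound for 40 hours before reading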
Procedure, shortened: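 Normal human renal glomerulus-derived kidney mesenchymal cells, 1000 per well in complete medium, were treated with compounds for 40 hr at 37 °C. Viability was read as intracellular ATP by CellTiter-Glo luminescence; AC50 values came from Hill-equation fits of qHTS concentration-response data.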

[15] = Cellular Toxicity (caspase-3) HepG2 (AID 654); conditions: HepG2 caspase-3 activation, luminescence; series mostly up to 92.2 µM;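 further: cells exposed to compound for 16 hours before reading; 0% = DMSO alone and 100% = caspase signal from 100 µM tamoxifen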
Procedure, shortened: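 qHTS, HepG2, 1500 cells/well, complete medium; cpd 16 h 37 °C; Caspase-Glo 3/7, 20 min RT; lum. Norm: DMSO vs 100 uM tamoxifen; AC50 Hill fit.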

[16] = Cellular Toxicity (caspase-3) HUV-EC-C (AID 656); conditions: HUV-EC-C cells, caspase-3 activation (apoptosis), vehicle = 0, 100 µM tamoxifen = 100%; series mostly up to 92.2 µM
Procedure, shortened: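 Luminescent Caspase-Glo 3/7 readout after 16 h, 37 °C compound exposure of HUV-EC-C endothelial cells, 1000 per well, complete medium. AC50 derived by Hill fitting, with DMSO as baseline and 100 uM tamoxifen as full activation.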

[17] = Cellular Toxicity (caspase-3) SHSY5Y (AID 657); conditions: SH-SY5Y caspase-3 activation, DMSO zero, 10 µM staurosporine = 100%; series mostly up to 91.7 µM
Procedure, shortened: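 Luminescent Caspase-Glo 3/7 read-out, 1 hr room temperature, follows 16 hours of compound treatment of SH-SY5Y cells at 37 °C. Normalization: DMSO basal, 10 uM staurosporine as 100%; AC50 values from Hill-equation concentration-response fits.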

[18] = Cellular Toxicity (caspase-3) BJ (AID 658); conditions: BJ fibroblasts, luminescence, normalized: DMSO 0%, staurosporine 100%; series mostly up to 91.7 µM
Procedure, shortened: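 Luminescent aminoluciferin-substrate cleavage reports caspase 3/7 activity in normal human BJ fibroblasts after 16 hr compound exposure at 37 °C. Normalized to DMSO (basal) and 10 uM staurosporine (100%); AC50 from Hill fit of concentration-response.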

[19] = Cellular Toxicity (caspase-3) MRC-5 (AID 659); conditions: MRC-5 cells, luminescence, normalized: DMSO 0%, 10 µM staurosporine 100%; series mostly up to 91.7 µM
Procedure, shortened: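 Luminescence from caspase-cleaved aminoluciferin substrate (Caspase-Glo 3/7, 1 hr RT) reports caspase 3/7 activity in MRC-5 lung fibroblasts after 16 hr compound exposure. Normalized to DMSO basal and 10 uM staurosporine as 100%; AC50 from Hill fits.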

[20] = Cellular Toxicity (caspase-3) Jurkat (AID 655); conditions: Jurkat caspase-3 activation, luminescence; caspase-3 activation: at 92.2 µM (top of the series), DMSO = 0%, tamoxifen = 100%;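 further: cells exposed to compound for 16 h at 37 °C before reading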
Procedure, shortened: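 Luminescent Caspase-Glo 3/7 read-out (20 min, room temperature) after 16 h compound treatment at 37 C of 5000 Jurkat cells per well. AC50 derived by Hill-equation fitting, scaled between DMSO basal and 100 uM tamoxifen stimulation.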

C=CC(=O)NC(C)C
inactive: Potency [1] > 92 µM | Potency [2] > 92 µM | Potency [3] > 92 µM | Potency [4] > 92 µM | Potency [5] > 92 µM | Potency [6] > 92 µM | outcome [7] | activity change, negative = cytotoxicity [8] 4.17% | Potency [9] | Potency [10] | Potency [11] | Potency [12] | Potency [13] | Potency [14] | Potency [15] | outcome [16] | outcome [17] | outcome [18] | outcome [19]

Cc1c(N)cccc1N
inactive: Potency [1] > 92 µM | Potency [2] > 92 µM | Potency [3] > 92 µM | Potency [4] > 92 µM | Potency [5] > 92 µM | Potency [6] > 92 µM | outcome [7] | activity change, negative = cytotoxicity [8] -3.84% | Potency [9] | Potency [10] | Potency [11] | Potency [12] | Potency [13] | Potency [14] | Potency [15] | outcome [16] | outcome [17] | outcome [18] | outcome [19]

CC(C)CO
inactive: Potency [1] > 92 µM | Potency [2] > 92 µM | Potency [3] > 92 µM | Potency [4] > 92 µM | Potency [5] > 92 µM | Potency [6] > 92 µM | outcome [7] | activity change, negative = cytotoxicity [8] 3.29% | Potency [9] | Potency [10] | Potency [11] | Potency [12] | Potency [13] | Potency [14] | Potency [15] | outcome [16] | outcome [17] | outcome [18] | outcome [19]

Cc1ccccc1C=O
inactive: Potency [1] > 92 µM | Potency [2] > 92 µM | Potency [3] > 92 µM | Potency [4] > 92 µM | Potency [5] > 92 µM | Potency [6] > 92 µM | outcome [7] | activity change, negative = cytotoxicity [8] 2.15% | Potency [9] | Potency [10] | Potency [11] | Potency [12] | Potency [13] | Potency [14] | Potency [15] | outcome [16] | outcome [17] | outcome [18] | outcome [19]

C=Cc1ccc(C=C)cc1
inactive: Potency [1] > 92 µM | Potency [2] > 92 µM | Potency [3] > 92 µM | Potency [4] > 92 µM | Potency [5] > 92 µM | Potency [6] > 92 µM | outcome [7] | activity change, negative = cytotoxicity [8] -7.69% | Potency [9] | Potency [10] | Potency [11] | Potency [12] | Potency [13] | Potency [15] | caspase-3 activation [20] -0.456% | outcome [16] | outcome [17] | outcome [18] | outcome [19]

OC/C(Br)=C(\Br)CO
inactive: Potency [1] > 92 µM | Potency [2] > 92 µM | Potency [3] > 92 µM | Potency [4] > 92 µM | Potency [5] > 92 µM | Potency [6] > 92 µM | outcome [7] | activity change, negative = cytotoxicity [8] -4.76% | Potency [9] | Potency [10] | Potency [11] | Potency [12] | Potency [13] | Potency [14] | Potency [15] | outcome [17] | outcome [18] | outcome [19]

Oc1cccc(Nc2ccccc2)c1
inactive: Potency [1] > 92 µM | Potency [2] > 92 µM | Potency [3] > 92 µM | Potency [4] > 92 µM | Potency [5] > 92 µM | Potency [6] > 92 µM | outcome [7] | activity change, negative = cytotoxicity [8] -16.5% | Potency [9] | Potency [10] | Potency [11] | Potency [12] | Potency [13] | Potency [14] | Potency [15] | outcome [16] | outcome [17] | outcome [18] | outcome [19]

CC(C)N(C)C
inactive: Potency [1] > 92 µM | Potency [2] > 92 µM | Potency [3] > 92 µM | Potency [4] > 92 µM | Potency [5] > 92 µM | Potency [6] > 92 µM | outcome [7] | activity change, negative = cytotoxicity [8] -3.04% | Potency [9] | Potency [10] | Potency [11] | Potency [12] | Potency [13] | Potency [15] | caspase-3 activation [20] -0.157% | outcome [17] | outcome [18] | outcome [19]

CCOC(=O)C(C)C(C)=O (stereo unspecified)
inactive: Potency [1] > 92 µM | Potency [2] > 92 µM | Potency [3] > 92 µM | Potency [4] > 92 µM | Potency [5] > 92 µM | Potency [6] > 92 µM | outcome [7] | activity change, negative = cytotoxicity [8] 0.646% | Potency [9] | Potency [10] | Potency [11] | Potency [12] | Potency [14] | Potency [15] | caspase-3 activation [20] 3.08% | outcome [16] | outcome [17] | outcome [18]

O=C1CCC(=O)O1
inactive: Potency [1] > 92 µM | Potency [2] > 92 µM | Potency [3] > 92 µM | Potency [4] > 92 µM | Potency [5] > 92 µM | Potency [6] > 92 µM | outcome [7] | activity change, negative = cytotoxicity [8] 2.23% | Potency [9] | Potency [10] | Potency [11] | Potency [12] | Potency [13] | Potency [15] | caspase-3 activation [20] 1.09% | outcome [16] | outcome [17] | outcome [18] | outcome [19]

O=C(O)c1ccccc1Cl
inactive: Potency [1] > 92 µM | Potency [2] > 92 µM | Potency [3] > 92 µM | Potency [4] > 92 µM | Potency [5] > 92 µM | Potency [6] > 92 µM | outcome [7] | activity change, negative = cytotoxicity [8] -6.85% | Potency [9] | Potency [10] | Potency [11] | Potency [12] | Potency [14] | Potency [15] | caspase-3 activation [20] -0.163% | outcome [16] | outcome [17] | outcome [18] | outcome [19]
